From PubChem BioAssay
HSP90 refold inh – blocks HSP90-mediated luciferase refolding in reticulocyte lysate; Rabbit reticulocyte lysate, luciferase refolding luminescence, 3 h; inhibition, % at 5.6 µM; 290,000 compounds, 0.91% hits;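 active = inhibition above the screen-wide mean plus 3 SD, computed separately per campaign, cut at about 16% in these data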;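 also: 0% = DMSO wells and 100% = 60 µM geldanamycin wells; inhibitors lower the luminescence because luciferase stays unfolded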
SENP8 block-1 – inhibitors of human SENP8 protease. inhibition, % at 10 µM. AID 2540. purified SENP8, Z-RLRGG-aminoluciferin cleavage, luminescence. 330,000 compounds, 1.2% hits. Q96LD8; in the data active = inhibition above about 50%
Target sequence (Q96LD8 whole entry, looked up): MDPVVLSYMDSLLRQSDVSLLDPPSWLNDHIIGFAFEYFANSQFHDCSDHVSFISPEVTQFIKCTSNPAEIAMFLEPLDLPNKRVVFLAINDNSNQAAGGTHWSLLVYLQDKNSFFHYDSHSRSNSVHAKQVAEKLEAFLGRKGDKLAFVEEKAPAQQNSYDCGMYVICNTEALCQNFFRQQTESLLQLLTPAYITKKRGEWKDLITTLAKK
SENP7 inh – SENP7 protease inhibition; Q9BQF6; recombinant SENP7, Z-RLRGG-aminoluciferin luminescence, 40 min; inhibition, % at 5 µM; 330,000 compounds, 1.5% hits;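 active = inhibition above about 50% at the single test dose, limit read from the data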;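 also: plate controls were DMSO with enzyme for no effect and no enzyme buffer wells for full effect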
Target sequence (Q9BQF6 706-1050 limits assumed): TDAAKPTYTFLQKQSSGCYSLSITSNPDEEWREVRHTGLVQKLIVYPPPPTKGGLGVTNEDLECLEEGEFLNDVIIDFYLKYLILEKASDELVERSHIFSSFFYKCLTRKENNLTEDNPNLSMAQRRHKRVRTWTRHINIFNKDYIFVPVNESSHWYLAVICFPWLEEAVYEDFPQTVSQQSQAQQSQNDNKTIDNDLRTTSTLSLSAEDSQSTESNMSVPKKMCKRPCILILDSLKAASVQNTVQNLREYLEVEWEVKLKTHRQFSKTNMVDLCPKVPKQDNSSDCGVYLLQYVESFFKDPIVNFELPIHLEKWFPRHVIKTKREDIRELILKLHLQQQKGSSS
SENP6 inh – inhibitors of human SENP6 protease; Recombinant SENP6 catalytic domain, aminoluciferin luminescence; inhibition, % at 10 µM; 330,000 compounds, 1.8% hits;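 active = inhibition above about 50% at the single tested dose, limit read from the data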;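 also: plate controls were DMSO wells with enzyme for no effect and DMSO wells lacking enzyme for full effect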
SENP8 block-2 – blocks human SENP8 cleavage of Nedd8 substrate | recombinant SENP8, Nedd8 substrate fluorescence | inhibition, % at 20 µM | 360,000 compounds, 0.64% hits | AID 602440; in the data active = inhibition mostly above about 40%, no sharp cut-off; inactive = mostly below about 27%
Platelet DG rel – platelet dense granule release activity. human platelet-rich plasma, SFLLRN dense granule ATP release, luminescence. inhibition, %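 (compounds screened at 7.5 µM in platelet-rich plasma)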. 300,000 compounds, 0.22% hits;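 active = mean replicate score, as percent of positive control, at or above 50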
SENP8 inh conf – confirmation of human SENP8 protease inhibitors | shares compounds with SENP8 block-2 | purified SENP8, Nedd8-AMC/pro-Nedd8 cleavage fluorescence, 30 min | inhibition, % at 25 µM | 1,400 compounds, 15% hits; in the data active = inhibition mostly above about 39%, no sharp cut-off; inactive = mostly below about 34%
* hit, by the source's call; nt = no result given. Compounds with a hit are over-represented: about 2.8% of the library has one in this group of screens.

SMILES	HSP90 refold inh	SENP8 block-1	SENP7 inh	SENP6 inh	SENP8 block-2	Platelet DG rel	SENP8 inh conf
CCn1c(/C=C/c2ccccc2Cl)nc2ccccc2c1=O	3	-13	-13	-16	6	0	nt
CCCCCCN1C=CC(=C/C=C(\C#N)C(=O)OCC)C=C1	0	-3	3	3	36*	-1	32
COC(=O)CCCn1cc(CN2CC(N3CCN(Cc4ccccc4F)CC3)CS2(=O)=O)nn1 (stereo not given)	nt	nt	nt	nt	6	nt	nt
Cc1csc2c(N3CCN(C(=O)c4ccc(C(C)(C)C)cc4)CC3)ncnc12	5	-15	1	-30	40*	6	20
CCCCOc1cc(NCc2ccccc2)c2ncn(C(C)C)c2c1	nt	8	18	-3	51*	nt	65*
O=C(O)c1cccc(Br)c1	nt	nt	nt	nt	42*	nt	4
CC(=O)c1ccc(S(=O)(=O)N2CCNC(=O)C2)cc1	nt	0	10	21	12	nt	nt
O=C(N/N=C/c1ccncc1)c1ccccn1	2	-9	7	15	11	13	nt
O=C(Nc1cccc(-c2ccc(N3CCOCC3)nn2)c1)c1ccccc1Cl	nt	6	26	23	-7	24	nt
CN(C)c1ccc2nsnc2c1[N+](=O)[O-]	3	2	-2	-13	43*	-3	2
CN(CCO)c1cc(Sc2nc3ccccc3s2)c2nonc2c1[N+](=O)[O-]	3	2	-3	30	55*	-4	32
C[C@H]1CN([C@@H](C)CO)S(=O)(=O)c2ccc(Br)cc2O[C@H]1CN(C)C(=O)Cc1ccncc1	nt	nt	nt	nt	7	nt	nt
COc1cccc(CC(=O)N[C@@H](CCSC)c2nc3ccccc3[nH]2)c1	1	-9	-8	3	2	-1	nt
Cc1cc2nc(-c3ccc(Cl)cc3)c(Cc3ccsc3)n2c(C)c1Br	nt	nt	nt	nt	-2	nt	nt
Oc1ccc(O)c(C=NNC(=S)NC2CC3CC2C2C=CCC32)c1 (stereo not given)	nt	nt	nt	nt	-65	nt	nt
O=C(Nc1c(-c2ccccc2)[nH][nH]c1=O)c1cnccn1	nt	nt	nt	nt	40*	nt	37
CCn1c(NCc2ccc(N(C)C)cc2)nc2ccccc21	2	-6	0	-6	34	1	nt
O=C(Nc1ccon1)c1ccc2c(c1)OCO2	-1	-9	0	1	19	-5	nt
COc1ccc2c(c1OC)OCC2C (stereo not given)	nt	nt	nt	nt	-57	nt	nt
O=C(Cn1cc([N+](=O)[O-])cn1)Nc1ccc(Cn2cc(Br)cn2)cc1	-2	-12	-6	-12	40*	0	5
CN(C)S(=O)(=O)c1cccc(NC(=S)N(CCC#N)Cc2cccnc2)c1	1	5	-5	14	6	-2	nt
CN1CCN(CC(O)COc2ccc(Cl)cc2)CC1 (stereo not given)	1	-11	-1	-18	13	0	nt
Cc1ccc2[nH]c(=O)c(CN(CC3CCCO3)S(=O)(=O)c3c(C)ccc4nsnc34)cc2c1 (stereo not given)	4	5	4	2	11	-2	nt
CCNC(=O)C1(C)CCCN(C(=O)c2ccc(F)c(C)c2)C1 (stereo not given)	nt	nt	nt	nt	6	nt	nt
O=C(Nc1c(-c2ccccc2)[nH][nH]c1=O)c1ccc(Br)cc1	nt	nt	nt	nt	58*	nt	22
SMILES	HSP90 refold inh	SENP8 block-1	SENP7 inh	SENP6 inh	SENP8 block-2	Platelet DG rel	SENP8 inh conf
CSc1nncc(/C(C)=N\Nc2ccccc2)n1	-2	3	8	6	52*	-36	17
C/C(=N\Nc1ccc(S(N)(=O)=O)cc1[N+](=O)[O-])c1ccco1	0	-8	-4	0	48*	-3	12
COc1ccc(CNS(=O)(=O)c2csc(C(N)=O)c2)cc1OC	3	-5	-15	-3	12	-2	nt
Cc1cc(N2C(=O)Cc3ccccc3C2=O)ccc1C(C)C	-1	23	26	47	78*	4	35
O=c1[nH]c(CN2CCCCC2)ccc1O	nt	nt	nt	nt	68*	nt	38*
C=CCN1C=C/C(=C\C=C(C#N)C#N)c2ccccc21	1	11	9	-5	26	21	nt
COc1ccc(Nc2nc(NN)nc(C)c2[N+](=O)[O-])cc1	3	1	6	-5	60*	4	14
CN(N=Cc1ccccc1)C(=S)Nc1ccccc1	nt	nt	nt	nt	43*	nt	19
Cc1csc2c(=O)sc(NC(=O)c3ccc(F)cc3Cl)nc12	-9	-15	3	-26	-31	3	nt
CCc1ccc(CCC(=O)Nc2nccs2)o1	1	0	3	4	7	0	nt
O=C(Nc1ccncc1)C1COc2ccccc2O1 (stereo not given)	2	0	-6	0	21	-7	nt
O=C(Nc1ccccc1Cl)c1ccccc1Cl	-3	-10	12	-8	15	6	nt
CC(=O)c1cccc(N2C(=NC(=O)C3CCCCC3)SC3CS(=O)(=O)CC32)c1 (stereo not given)	-1	-2	-1	-10	4	-3	nt
NNc1nnc2c3cc(F)ccc3n(Cc3ccccc3)c2n1	-2	-4	-10	11	37*	0	14
COc1ccc(CNC(=O)[C@H](C)N2C(=O)N3CCc4c([nH]c5ccccc45)[C@@]3(C)C2=O)cc1OC	-4	-2	4	-3	51*	1	-5
COc1ccc(CN2CCNC(=O)C2CC(=O)NCCc2nc(C)c3c(n2)CCC3)cc1C (stereo not given)	-2	7	-2	-1	-26	-4	nt
CCOCCCNS(=O)(=O)c1ccccc1	3	-10	-1	-12	13	3	nt
CCC1=NN(C(=O)c2ccc([N+](=O)[O-])cc2)C(O)(c2ccccc2)C1 (stereo not given)	-2	8	3	4	50*	-8	17
O=C(O)COn1c(-c2ccc(Cl)cc2)nc2ccc(Cl)cc21	0	-7	-8	0	-7	6	nt
Cc1ccc(NC(=O)c2ccc(Nc3c([N+](=O)[O-])cc([N+](=O)[O-])cc3[N+](=O)[O-])cc2)cc1	-5	1	5	-14	42*	1	19
